According to PubChem BioAssay (Tox21):
Several values for one entry are separate records, joined by “and”; a condition that tells them apart may be missing. Equal entries are not always repeated. Records with an inconclusive call do not appear. A structure can be active in one record and inactive in another. Activity calls are given as the source filed them. Calls come from the whole dose curve; as a rule, active = well fitted curve in the direction sought with a large enough effect in the repeat runs; inconclusive = weak or mixed curves; inactive = no such curve, though single readings can be large; an effect the other way counts as inactive or inconclusive.

Assays:
[1] = qHTS assay to identify small molecule antagonists of the glucocorticoid receptor (GR) signaling pathway - cell viability counter screen (AID 720693); note: nearly all actives have a fitted effect of over 55% in size
[2] = qHTS assay for identifying genotoxic compounds that show differential cytotoxicity against isogenic chicken DT40 cell lines with known DNA damage response pathways - wild type cell line (AID 743012); note: nearly all actives have a fitted effect of over 60% in size; note: potency is the fitted concentration of half-maximal effect
Method in brief: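 Quantitative HTS on parental DT40 cells: 40 h compound treatment at 37 C/5% CO2, with viability then determined by CellTiter-Glo luminescence. Values serve as the DNA repair-proficient reference for differential cytotoxicity.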

[3] = qHTS assay for identifying genotoxic compounds that show differential cytotoxicity against isogenic chicken DT40 cell lines with known DNA damage response pathways - Rev3 mutant cell line (AID 743014); note: nearly all actives have a fitted effect of over 55% in size; note: potency is the fitted concentration of half-maximal effect
[4] = qHTS assay for identifying genotoxic compounds that show differential cytotoxicity against isogenic chicken DT40 cell lines with known DNA damage response pathways - Rad54/Ku70 mutant cell line (AID 743015); note: nearly all actives have a fitted effect of over 60% in size; note: potency is the fitted concentration of half-maximal effect
[5] = qHTS assay to identify small molecule antagonists of the androgen receptor (AR) signaling pathway - cell viability counter screen (AID 743033; note: nearly all actives have a fitted effect of over 45% in size)
[6] = qHTS assay to identify small molecule antagonists of the androgen receptor (AR) signaling pathway using the MDA cell line - cell viability counter screen (AID 743041; note: nearly all actives have a fitted effect of over 45% in size; note: potency is the fitted concentration of half-maximal effect)
Method in brief: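 MDA-kb2 AR-luc cells (MMTV-luciferase, AR/GR responsive) treated with compounds plus R1881 agonist for 16 h at 37C. CellTiter-Fluor added at 15.5 h; fluorescence read after 30 min in the same wells.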

Measured: Potency

Nc1nc(N)nc(-c2ccccc2)n1
inactive: all assays above

CC(C)=CCl
34.8 µM (active) and inactive: [3]
inactive: all other assays above

N[C@H](Cc1c[nH]c2ccccc12)C(=O)O
inactive: all assays above

O=S(=O)(O)c1ccc(N=Nc2c(O)ccc3cc(S(=O)(=O)O)ccc23)cc1
active: [6] 30.8 µM and 27.3 µM
inactive: all other assays above

CC(C)CCCCCCCOC(=O)CCCCC(=O)OCCCCCCCC(C)C
inactive and 38.6 µM (active): [3]
inactive: all other assays above

CC1(C)CC(N)CC(C)(CN)C1 (stereo unspecified)
inactive and 54.5 µM (active): [3]
inactive: all other assays above

CNC(=O)Oc1ccc2c(c1)[C@]1(C)CCN(C)[C@@H]1N2C
inactive and 48.6 µM (active): [3]
inactive: all other assays above

C=CCc1ccc(OC)c(OC)c1
inactive: all assays above

Cc1ccc2ncccc2c1
inactive: all assays above

COCCOC(=O)c1ccccc1C(=O)OCCOC
inactive: all assays above

CCCCCCCCCCCC(=O)OC
inactive: all assays above

Cc1ccc(S(=O)(=O)N=C=O)cc1
inactive: all assays above

CCCCCCC=O
inactive and 48.6 µM (active): [2]
inactive and 43.3 µM (active): [3] | [4]
inactive: all other assays above

O=[N+]([O-])c1ccc2nc[nH]c2c1
inactive: all assays above

NCCCCCCN
inactive: all assays above

CCCCCCCCCCCCCCCCO
inactive and 68.6 µM (active): [3]
inactive: all other assays above

CC(=O)OC1CC(C)OC(C)O1 (stereo unspecified)
inactive: all assays above

COc1ccc(OC)cc1
inactive: all assays above

CC(C)c1cccc(C(C)C)c1
inactive: all assays above

C=CCCCCCCCCC(=O)O
inactive: all assays above

c1ccc(Oc2ccccc2)cc1
inactive: all assays above

CCNC(=S)NCC
inactive: all assays above

CC(C)(C)c1cc(Cc2cc(C(C)(C)C)c(O)c(C(C)(C)C)c2)cc(C(C)(C)C)c1O
active: [3] 61.1 µM
inactive and 54.5 µM (active): [4]
inactive and 61.1 µM (active): [2]
inactive: all other assays above

C=CC(C)CCCC(C)(C)O (stereo unspecified)
inactive and 61.1 µM (active): [3]
inactive: all other assays above

C[Si]1(C)O[Si](C)(C)O[Si](C)(C)O[Si](C)(C)O1
inactive: all assays above

CC(C)CC(C)O (stereo unspecified)
inactive and 61.1 µM (active): [3]
inactive: all other assays above

COc1ccc([N+](=O)[O-])cc1N
inactive and 54.5 µM (active): [4]
inactive: all other assays above

CCCOC(=O)c1ccccc1
inactive: all assays above

CCCCOC(=O)c1ccc(N)cc1
active: [3] 9.44 µM and 13.5 µM | [4] 7.5 µM and 7.59 µM
inactive and 13.5 µM (active): [2]
inactive: all other assays above

OC1C(O)C(O)C(O)C(O)C1O (stereo unspecified)
inactive: all assays above

CCCCCCCO
inactive: all assays above
